According to PubChem BioAssay AID777 (Sanford-Burnham Center for Chemical Genomics, 2007):
Screen size: about 96,000 compounds; about 19,000 (20%) were called active. The list is a sample of the results. A number with no mark means an inactive call.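 How the source made its calls: active means blocking of liver enzyme CYP2C9 beyond about 50% at 5 µM (limit read from the data); inactive means the rest.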

These compounds were tested against Cytochrome P450 2C9 (Homo sapiens) (UniProt P11712) (assay: blockers of cytochrome P450 2C9 activity – biochemical, luminescence, ADME assay, primary screen (AID 777)). Conditions: CYP2C9 Supersomes, luciferin-H conversion, at 5 µM, stronger effect = higher value.
Chain of Cytochrome P450 2C9 (Homo sapiens) (P11712 whole entry, looked up): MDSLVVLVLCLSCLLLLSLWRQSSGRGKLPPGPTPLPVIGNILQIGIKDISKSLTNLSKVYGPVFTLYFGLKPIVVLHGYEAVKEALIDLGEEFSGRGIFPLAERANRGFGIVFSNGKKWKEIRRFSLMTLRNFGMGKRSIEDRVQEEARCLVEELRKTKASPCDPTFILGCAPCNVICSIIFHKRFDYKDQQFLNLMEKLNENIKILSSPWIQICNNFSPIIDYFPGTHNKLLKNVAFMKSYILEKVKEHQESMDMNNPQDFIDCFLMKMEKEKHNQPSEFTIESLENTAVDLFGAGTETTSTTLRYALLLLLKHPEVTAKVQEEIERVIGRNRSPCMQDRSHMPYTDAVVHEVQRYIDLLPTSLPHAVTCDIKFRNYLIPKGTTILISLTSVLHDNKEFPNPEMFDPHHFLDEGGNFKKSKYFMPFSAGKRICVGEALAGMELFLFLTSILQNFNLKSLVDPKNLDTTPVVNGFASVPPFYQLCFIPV
With `CCOC(=O)N1CCN(C(=O)c2cc3c(ccc4ccccc43)oc2=O)CC1` the inhibition was 45.9%.
With `O=C(NCCN1CCOCC1)[C@H](Cc1ccccc1)N1C(=O)c2ccccc2C1=O` the inhibition was -32.6%.
In the case of `Nc1nnc(C2CCCC2)s1`, the inhibition is reported as 7.5%.
`COC(=O)C1CCN(CC(N)=O)CC1` was tested, and the inhibition was -11.4%.
With `c1ccc(-c2ccnc3nc(-n4cccc4)nn23)cc1` the inhibition was 6.8%.
`CCc1c(C)[nH]c(=S)c(C#N)c1C` showed an inhibition of 16%.
For `Cn1c(=O)c(=O)n(C)c2cc(S(=O)(=O)NCCc3ccccc3)ccc21`, the inhibition was 23.4%.
Work on `O=c1c2ccccc2oc2nc(C3CCCCC3)n(Cc3ccco3)c(=O)c12` yielded an inhibition of 20.1%.
In the case of `Cc1ccc(C)c(NC(=O)C2CCCN2C(=O)OC(C)(C)C)c1` (stereo not drawn), the inhibition is reported as -1.5%.
`CCOC(=O)c1c(NC(=O)/C=C/c2ccco2)sc(C)c1C` was tested, and the inhibition was -4%.
With `CC(c1ccco1)N(C(=O)c1ccc(S(=O)(=O)N2CCCCC2)cc1)c1ccccn1` (stereo not drawn) the inhibition was 56.9% (active).
`COc1ccc(C(CC(=O)O)NC(=O)Cc2ccccc2)cc1` (stereo not drawn) gave an inhibition of -10.6%.
Work on `Cc1nc(N2CCCC2C(=O)O)c2oc3ccccc3c2n1` (stereo not drawn) yielded an inhibition of -6.6%.
For `Brc1cccc(-c2nnc3n2CCC3)c1`, the inhibition was -21.9%.
In the case of `CCN(CC)S(=O)(=O)c1ccc2nc(COC(=O)c3n[nH]c4ccccc34)[nH]c2c1`, the inhibition is reported as 77.2% (active).
Compound `CC1CCCCC1NC(=O)CCS(=O)(=O)c1cccc2nonc12` (stereo not drawn) has an inhibition of 7.9%.
Compound `Cc1ccccc1Nc1nnc(C)c(=O)[nH]1` has an inhibition of 2.7%.
`COc1ccc(C(=O)N2CCC(C(=O)Nc3cccc(C)c3)CC2)cc1OC` gave an inhibition of 8.3%.
With `CCOC(=O)c1sc(NC(=O)C(CC)Sc2nccn2C)nc1C` (stereo not drawn) the inhibition was 45.4%.
`Cc1n[nH]c(=S)n1/N=C/c1ccc(Br)o1` gave an inhibition of 4.5%.
In the case of `Clc1cccc(N=C2NN=C(c3ccc4c(c3)OCCO4)CS2)c1`, the inhibition is reported as 77.7% (active).
`Cc1nn(C)c(Oc2ccccc2)c1CCNS(=O)(=O)c1ccc(F)cc1` showed an inhibition of 49.8%.
`COc1ccccc1C(=O)NN1C(=O)C2C3C=CC(O3)C2C1=O` (stereo not drawn) gave an inhibition of -18.8%.
For `O=C(CN1C(=O)NC2(CCCC2)C1=O)Nc1ccc(F)c(F)c1F`, the inhibition was -34.9%.
In the case of `C/C(=N\NC(=O)c1ccccc1C)c1ccc(N2CCOCC2)cc1`, the inhibition is reported as -40.9%.
For `CCCn1c(=O)c2ccccc2n2c(SCC(=O)/C(C#N)=C(\C)N)nnc12`, the inhibition was 14.3%.
Compound `Cc1cc2nnc(SCC(=O)N3CCN(c4ccccc4)CC3)n2c(N)n1` has an inhibition of 7.8%.
In the case of `CCOC(=O)c1c(C)[nH]c(C)c1C(=O)CSc1nc(N)cc(N)n1`, the inhibition is reported as -35.6%.
In the case of `O=C(COc1ccc(Cl)cc1)NCCC1=CCCCC1`, the inhibition is reported as 40.4%.
`Cc1ccc2nc3n(c(=O)c2c1)CCC3` was tested, and the inhibition was 21%.
With `CC(=O)OC(C(=O)NCCc1ccccc1)c1cccnc1` (stereo not drawn) the inhibition was -7.6%.
For `COc1ccc(-c2cn(-c3ccc(C)cc3)c(=O)n2CC(=O)Nc2ccc(OC)c(OC)c2)cc1`, the inhibition was 80.5% (active).
`CN(C)C(CNC(=O)CCCOc1ccccc1)c1ccco1` (stereo not drawn) was tested, and the inhibition was 51.7% (active).
In the case of `CCCc1nc(SCC(=O)Nc2ccccc2OC)c2c(=O)n(C)c(=O)n(C)c2n1`, the inhibition is reported as 70.3% (active).
For `CCn1c(SCC(=O)Nc2ccc(OC)c(OC)c2)nnc1-c1c[nH]c2ccccc12`, the inhibition was 93.3% (active).
Compound `CC(C)(O)C(=O)NN(C(=O)c1ccccc1)c1cccc(Br)c1` has an inhibition of -6.8%.
`CCNS(=O)(=O)c1ccc(NC(=O)Nc2cccc(C(F)(F)F)c2)cc1` showed an inhibition of 34.1%.
Work on `O=C(OC(C(=O)NC1CCCC1)c1ccc(F)cc1)c1ccno1` (stereo not drawn) yielded an inhibition of 13.9%.
`C=CCc1cccc2cc(C(=O)N3CCN(C(=O)OCC)CC3)c(=O)oc12` was tested, and the inhibition was -112%.
Work on `CCOc1ccc2cc(C#N)c(SCC(=O)OC)nc2c1` yielded an inhibition of 21.4%.
With `Cc1cccc(-n2ncc(C#N)c2-n2cccc2)c1` the inhibition was 39.8%.
`O=C(Nc1c(-c2ccccc2)nc2c(Br)cc(Br)cn12)c1ccco1` was tested, and the inhibition was 15.6%.
Compound `COCCNS(=O)(=O)c1cc(Br)ccc1OC` has an inhibition of -13.7%.
For `CCOC(=O)Nc1ccc2c(c1)N(C(=O)CCN1CCN(CCO)CC1)c1ccccc1CC2`, the inhibition was -14%.
In the case of `CCC(C(=O)N1CCOCC1)n1c(C(=O)OC)cc2occc21` (stereo not drawn), the inhibition is reported as 12.8%.
For `O=C(CCc1ccccc1)Nc1ccc(NC(=O)C2CC2)nc1`, the inhibition was 25.9%.
Work on `COCCN(C(=O)c1ccco1)c1nnc(-c2ccc(OC)cc2)s1` yielded an inhibition of 9%.
Compound `CN1C(=O)CC(N2CCN(c3ccccn3)CC2)C1=O` (stereo not drawn) has an inhibition of 7.7%.
`O=C(NCCc1ccccn1)c1cc(C(=O)C2CCCCC2)c[nH]1` was tested, and the inhibition was 10.3%.
In the case of `CCOC(=O)c1sc(NC(=O)c2cc(S(=O)(=O)N3CCOCC3)ccc2C)nc1C`, the inhibition is reported as 71% (active).
With `COC(=O)c1c(NC(=O)c2cccs2)sc2c1CCCC2` the inhibition was 58.4% (active).
`CC(=O)Nc1cccc(-c2cnc3ccccc3n2)c1` was tested, and the inhibition was 49.7%.
`Cn1c(C(=O)NCCN2CCc3ccccc3C2)cc2c(=O)[nH]c3ccccc3c21` gave an inhibition of 20%.
Work on `COc1ccc(C2CC(c3ccc(C)cc3)Nc3nc(N)nn32)cc1` (stereo not drawn) yielded an inhibition of 27.3%.
In the case of `COc1ccc(C)cc1NC(=O)CCC(=O)Nc1nnc(C(F)(F)F)s1`, the inhibition is reported as 50.2% (active).
In the case of `CCOc1cc(NC(=O)c2ccco2)c(OCC)cc1NC(=O)COc1ccccc1`, the inhibition is reported as 11.6%.
Work on `Cn1c(COc2ccc(Cl)cc2)nc2ccccc2c1=O` yielded an inhibition of 43.9%.
For `CCOc1cc(/C=N/O)cc(Br)c1OC`, the inhibition was 17.9%.
In the case of `COc1ccc(CCNC(=O)c2ccc3c(c2)NC(=O)C(N2CCOCC2)S3)cc1OC` (stereo not drawn), the inhibition is reported as 50.1% (active).
In the case of `Cc1ccc(-n2c(SCC(=O)Nc3ccc4c(c3)OCO4)nnc2-c2ccoc2C)cc1`, the inhibition is reported as -13.4%.
`O=C(Nc1cccc(-c2nnc(-c3ccccc3)o2)c1)C1CCCO1` (stereo not drawn) gave an inhibition of 27.5%.
Compound `COc1ccc(CNC(=O)c2c(C)cc(=O)oc2C)cc1OC` has an inhibition of 32.7%.
For `CCCOC(=O)c1[nH]c2c(c1C)C(=O)CC(c1cccs1)C2` (stereo not drawn), the inhibition was 72.3% (active).
With `Cc1cc(=O)n2nc(N3CCCC3C(=O)NCCCN3CC(C)CC(C)C3)sc2n1` (stereo not drawn) the inhibition was 1.8%.
Compound `CC(C)NC(=O)CCCn1c(=S)[nH]c2cc3c(cc2c1=O)OCO3` has an inhibition of 12.3%.
`Cc1ccc(S(=O)(=O)N2CCN(C(=O)CCC(=O)NC3CCCc4ccccc43)CC2)cc1` (stereo not drawn) showed an inhibition of 32.1%.
`COc1ccc(OCC(=O)N2CCOCC2)cc1` was tested, and the inhibition was 17.3%.
`C=CCNC(=O)c1csc(-c2ccccc2)n1` showed an inhibition of 35.2%.
`COC(=O)c1ccc(C2C3=C(Nc4nnnn42)c2ccccc2OC3)cc1` (stereo not drawn) was tested, and the inhibition was 92.8% (active).
`Cc1ccc(N2C(=O)S/C(=C/c3cn(C)c4ccccc34)C2=O)cc1` showed an inhibition of -33.6%.
In the case of `Cn1c2ccccc2n2c(=O)c(=O)n(CC(=O)c3ccc(F)cc3)nc12`, the inhibition is reported as -18%.
Compound `CC1(C)Cc2nc3sc4c(SCC(=O)NC(c5ccccc5)c5ccccc5)ncnc4c3cc2CO1` has an inhibition of 20.2%.
In the case of `CC1Cc2ccccc2N1C(=O)c1cc2sccc2n1Cc1ccccc1` (stereo not drawn), the inhibition is reported as 61.6% (active).
`CC1Cc2ccccc2N1C(=O)Cn1cnc2ccccc2c1=O` (stereo not drawn) was tested, and the inhibition was 34.6%.
With `CCOC(=O)c1ccccc1NC(=O)CC1Nc2ccccc2NC1=O` (stereo not drawn) the inhibition was 29.5%.
In the case of `N#Cc1c(N)sc2c1CCN(C(=O)OCc1ccccc1)C2`, the inhibition is reported as 97.9% (active).
With `COC(=O)[C@H](C(C)C)n1c(C)c(C(C)=O)c(C(C)=O)c1C` the inhibition was 7%.
`c1ccc(Nc2nc(-c3ccncc3)cs2)nc1` was tested, and the inhibition was 92.9% (active).
With `Cc1ccc(-c2nn(-c3ccccc3)cc2/C=N/NC(=O)c2ccc3c(c2)OCO3)cc1` the inhibition was 76.1% (active).
`COc1ccc(N2CCN(C3CC(=O)N(c4ccc5c(c4)OCCO5)C3=O)CC2)cc1` (stereo not drawn) was tested, and the inhibition was -1%.
In the case of `CC(Sc1nc2ccccc2c(=O)n1Cc1ccco1)C(=O)c1ccccc1` (stereo not drawn), the inhibition is reported as 88.2% (active).
`CCOC(=O)N1CCN(S(=O)(=O)c2cc3c(cc2C)NC(=O)CO3)CC1` gave an inhibition of -21.5%.
With `CC(c1ccccn1)N(CCN(C)C)C(=S)Nc1ccccc1F` (stereo not drawn) the inhibition was -1.3%.
In the case of `COc1ccc(-n2nnc3c(=O)n(CC(=O)OCc4ccccc4)cnc32)cc1`, the inhibition is reported as -16%.
For `COc1ccc(-n2nnc3c(=O)n(CC(=O)N4CCC(Cc5ccccc5)CC4)cnc32)cc1`, the inhibition was 17.9%.
`CCN(CC)S(=O)(=O)c1cccc(C(=O)NCC(=O)OCC(=O)NCc2ccccc2)c1` was tested, and the inhibition was 63.3% (active).
`CCSc1nnc(-c2cc3c(s2)-c2ccccc2CC3)o1` was tested, and the inhibition was -16.8%.
For `CCCOn1c(-n2nc(C)cc2C)nc2ccccc2c1=O`, the inhibition was 11.3%.
Work on `O=C1CCC(=O)N1CCOP1(=O)COc2ccccc2OC1` yielded an inhibition of -19.3%.
Work on `COCCOC(=O)c1sc(=S)n(CCOC)c1N` yielded an inhibition of 1%.
`COc1ccc2c(CC(=O)Nc3nnc(C4CC4)s3)coc2c1` was tested, and the inhibition was 24.7%.
In the case of `O=C(CC1CCCCC1)Nc1c2c(nn1-c1ccc(F)cc1)CS(=O)(=O)C2`, the inhibition is reported as -6.5%.
In the case of `CN(C(=O)CSc1nnc(N)s1)c1c(N)n(Cc2ccccc2)c(=O)[nH]c1=O`, the inhibition is reported as -12.4%.
`CCN(CC)c1ccc(C2C3CCCCC3(O)CCN2CC(=O)Nc2ccccc2)cc1` (stereo not drawn) gave an inhibition of 1.4%.
In the case of `CS(=O)(=O)c1sc2nc(-c3ccccc3)cc(-c3ccccc3)c2c1N`, the inhibition is reported as 19%.
`CC(=O)c1cnn(-c2cc(Oc3ccc(F)cc3)ncn2)c1C` showed an inhibition of 42.5%.
For `CS(=O)(=O)c1ccc2nc(NC(=O)CN3CCCCCC3)sc2c1`, the inhibition was 25.1%.
Work on `COc1ccccc1NC(=O)CC(NCCN(C)C)C(=O)O` (stereo not drawn) yielded an inhibition of -1.4%.
